This excerpt belongs to a sample that is enriched for hits.
CBX7 inh – CBX7 chromodomain binding inhibitors, primary screen, biochemical, AlphaScreen | Chromobox protein homolog 7 (Homo sapiens), O95931 | AlphaScreen His6-CBX7 / biotin-H3K27me3 peptide binding; stronger effect = lower value | normalised signal (fraction of DMSO) (test concentration not listed) | hit rate 1.1% among 66,000 | AID 1224903, 2016; in the data active = normalised signal below about 0.5
Target sequence (O95931 whole entry, looked up): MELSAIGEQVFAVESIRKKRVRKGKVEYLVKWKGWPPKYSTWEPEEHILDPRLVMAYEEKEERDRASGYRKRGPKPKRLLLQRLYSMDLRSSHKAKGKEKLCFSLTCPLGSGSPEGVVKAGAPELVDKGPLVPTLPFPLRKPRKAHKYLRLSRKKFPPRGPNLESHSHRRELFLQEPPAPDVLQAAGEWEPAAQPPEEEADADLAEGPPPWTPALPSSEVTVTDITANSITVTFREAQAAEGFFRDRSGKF
Each line names hits and unclear results; the compound was inactive in the other large screens.

O=c1[nH]c2ccc(S(=O)(=O)Nc3ccc(F)cc3)cc2[nH]1	none
O=C(CS(=O)(=O)c1nc(-c2ccccc2)cn1-c1ccc(Cl)cc1)Nc1ccc(F)cc1	none
CCCCSc1oc(-c2cccs2)nc1S(=O)(=O)c1ccc(C)cc1	none
c1ccc(Nc2nc(-c3cccs3)cs2)cc1	none
Cc1ccc(Oc2cc([N+](=O)[O-])cc3c2C(=O)Nc2ccccc2O3)cc1	none
COc1cc(C2C(C(=O)Nc3cccc(C)n3)=C(C)NC3=C2C(=O)CC(C)(C)C3)cc(OC)c1OC (stereo unspecified)	none
Cc1ccnc(-n2c(CCCN3C(=O)c4ccccc4C3=O)nc3ccccc3c2=O)c1	none
CN(Cc1ccccc1)c1oc(COc2ccc(Cl)cc2)nc1C#N	CBX7 inh 0.48
CC1CCN(S(=O)(=O)c2ccc(C(=O)Nc3nnc(-c4cccs4)o3)cc2)CC1	none
Cc1ccc(C)c2[nH]c(=O)c(CCNC(=O)c3ccccc3F)cc12	none
Cc1nc2c(C(=O)NCCc3ccccc3)cnn2c(C)c1Cc1ccccc1F	none
Cc1ccc(S(=O)(=O)c2nc(-c3ccccc3C)oc2N(C)C)cc1	none
CCc1ccc2oc(-c3cccc(NS(=O)(=O)c4ccccc4)c3)nc2c1	none
Cc1ccc(S(=O)(=O)c2nc(-c3ccccc3F)oc2N2CCCCC2)cc1	CBX7 inh 0.483
COc1ccc(CNc2ccc3c(c2)ncn3C(C)(C)C)cc1	none
O=C(CCn1nc(-c2ccc(Cl)cc2)ccc1=O)NCCCN1CCC(Cc2ccccc2)CC1	none
O=C(Nc1ccc(Cl)cc1)Nc1ccc(Nc2ccccc2)cc1	none
CC1CC(C)CN(S(=O)(=O)c2ccc(C(=O)Nc3nnc(-c4cccs4)o3)cc2)C1 (stereo unspecified)	none
CCc1cc2c(=O)c(-c3nc4ccccc4n3C)c(C)oc2c(CN2CCCCC2)c1O	none
Cc1ccc2nc(-c3cccnc3)c(Nc3ccccc3)n2c1	none
CCCCNC(=O)c1ccc2nc(-c3ccco3)c(-c3ccco3)nc2c1	none
CCCCN(CCCC)S(=O)(=O)c1ccc(C(=O)Nc2nnc(-c3ccc(Cl)s3)o2)cc1	none
Cc1nc(Nc2ccccc2F)c2c(C)c(C)sc2n1	CBX7 inh 0.47
COc1cc(Nc2nc(-c3ccc(Cl)cc3)cs2)c(OC)cc1Cl	none
Cc1ccccc1CN1C(=O)C(O)(CC(=O)c2ccc(Cl)cc2)c2ccccc21 (stereo unspecified)	none
COc1cccc(-c2nc(-c3ccccc3)c(-c3cccs3)[nH]2)c1OC	CBX7 inh 0.43
Cc1n[nH]c(C)c1CCCCCOc1ccccc1F	none
CCOC(=O)CNC(=O)CSc1nnc(Cc2cccn2C)n1-c1ccc(C)cc1	none
CCC(c1nc2ccccc2n1C)C(O)c1ccccc1 (stereo unspecified)	none
OC(CN1CCCCC1)Cn1c2ccccc2c2ccccc21 (stereo unspecified)	none
Cc1cccc(OCC(O)Cn2cnc3cc(C)c(C)cc32)c1 (stereo unspecified)	CBX7 inh 0.0446
Cc1nc(Nc2cccc(C(F)(F)F)c2)c2c3c(sc2n1)CCCC3	none
CCOCCCNC(=O)c1ccc2c(c1)N(CC)C(=O)c1ccccc1S2	none
O=C(Nc1ccc2[nH]c(=O)[nH]c2c1)c1ncn[nH]1	CBX7 inh 0.39
Cc1ccc(-c2nc(CS(=O)(=O)CC(=O)NCCCN(CC(C)C)CC(C)C)c(C)o2)cc1	none
CC(C)(C)c1ccc2c(c1)N(CC(=O)NCCN1CCN(Cc3ccccc3)CC1)C(=O)CO2	none
O=C(NCCCN1CCC(Cc2ccccc2)CC1)c1cc(-c2ccncc2)nc2ccccc12	none
CCOC(=O)c1cnc2ccc(OCC)cc2c1Nc1ccc2c(c1)OCO2	CBX7 inh 0.42
Cc1ccc(NC(=O)C(c2ccc(Cl)cc2)N2CCOCC2)cc1 (stereo unspecified)	none
COCc1nnc(NC(=O)c2ccc(S(=O)(=O)N(C)C3CCCCC3)cc2)o1	CBX7 inh 0.16
O=S(=O)(c1cccc(Cl)c1)N(CCCN1CCOCC1)Cc1cccs1	none
COc1ccc(-c2cc3ccccc3n2CC(O)CN2CCCCCC2)cc1 (stereo unspecified)	none
c1ccc(C(c2ccccc2)N2CCN(CCCc3c[nH]c4ccccc34)CC2)cc1	none
Clc1ccc(-c2cnc(-c3ccncc3)o2)cc1	none
CC(C)CN(CC(C)C)S(=O)(=O)c1ccc(C(=O)Nc2nnc(-c3cccs3)o2)cc1	none
CCOc1ccc(CNC(=O)C2CCCN(c3nc4ccccc4o3)C2)cc1OC (stereo unspecified)	none
COC(=O)c1c[nH]n2c(NC3CCC(C)CC3)c(-c3ccc(Cl)cc3)nc12 (stereo unspecified)	CBX7 inh 0.329
CCCn1cnc2cc(NCc3ccccn3)ccc21	CBX7 inh 0.349
CC(=O)N1CCc2cc(S(=O)(=O)N3CCN(Cc4ccccc4)CC3)ccc21	none
COc1ccc(NC(=O)c2c(NCc3cccs3)sc3c2CCCCC3)cc1	none
CN(C)C(C(=O)NC1CCCC1)c1ccc(Cl)cc1 (stereo unspecified)	none
Cc1ccc(O)c(-c2cc(-c3ccccc3Cl)[nH]n2)c1	none
C=CCN(CC=C)S(=O)(=O)c1ccc(C(=O)Nc2nnc(-c3cc(OC)cc(OC)c3)o2)cc1	none
COc1ccc(-c2cn(-c3ccc(F)cc3)c(SCC(=O)Nc3cccc(Cl)c3)n2)cc1OC	none
COc1ccc(-c2nc(S(=O)(=O)c3ccccc3)c(N3CCCCCC3)o2)cc1	none
CCOC(=O)c1cnc2ccc(OCC)cc2c1Nc1ccc2c(c1)OCCO2	none
CCCCCn1c(=O)[nH]c2cc(C(=O)N3CCN(Cc4ccc5c(c4)OCO5)CC3)ccc2c1=O	none
COCCNC(=O)c1ccc2c(c1)nc(C)n2-c1ccccc1OC	none
COc1ccc(C(O)c2nc3ccccc3s2)cc1 (stereo unspecified)	none
COC(=O)c1c[nH]n2c(NC3CCCCCC3)c(-c3cccc(OC)c3)nc12	CBX7 inh 0.5
CCCCNC(=O)c1nn2c(C(F)(F)F)cc(-c3ccccc3)nc2c1Br	none
Cc1ccc(-c2csc(NC(=O)c3ccc(S(=O)(=O)N4CC(C)CC(C)C4)cc3)n2)c(C)c1 (stereo unspecified)	none
Brc1ccc(-c2nc(-c3ccccc3)c(-c3ccc(Oc4ccccc4)cc3)[nH]2)cc1	none
CN(C1CCCCC1)S(=O)(=O)c1ccc(C(=O)Nc2ccccc2-c2nc3ccccc3[nH]2)cc1	none
O=C1CC(NCCN2CCOCC2)C(=O)N1c1ccc(Br)cc1 (stereo unspecified)	CBX7 inh 0.464
CCCOc1ccc(C2CC(=O)Nc3cc(C)c(C)cc32)cc1 (stereo unspecified)	none
COc1ccc(NS(=O)(=O)c2cnc[nH]2)cc1Cl	none
COc1ccc2oc(=O)c(-c3csc(Nc4ccc(Cl)cc4Cl)n3)cc2c1	none
OC(COc1ccccc1Cl)Cn1cnc2ccccc21 (stereo unspecified)	CBX7 inh 0.245
CCC1Oc2ccccc2N(Cc2ccccc2F)C1=O (stereo unspecified)	none
